Holding throughout (assay): NCI-60 one-dose screen, 48 h (100 = growth as untreated, 0 = no growth, -100 = all killed)
Conditions in all cases: 10 µM unless noted

In experiment [1] the test system is SK-MEL-2 melanoma.
In experiment [2] the test system is SN12C renal.
Experiment [3] has as its system UO-31 renal.
In experiment [4] the test system is TK-10 renal.
In experiment [5] the test system is A498 renal.
Experiment [6] concerns CCRF-CEM leukemia.
In experiment [7] the test system is MOLT-4 leukemia.
In experiment [8] the test system is CAKI-1 renal.
Experiment [9] relates to ACHN renal.

Each structure is given as a SMILES string. The panel holds about 83,000 compounds, 20% with a hit somewhere; the sample as a whole holds those more often.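 Interpretation: 100, growth as untreated; towards 0, rising growth inhibition; 0, no net growth; 0 to -100, cell death. Compounds scoring below 10 were considered active.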 Values without a mark were called inactive. Activity calls are given as the source filed them.

Turning to `COC1(OC)C2(Cl)C=C(c3ccccc3)C1(Cl)C(Cl)=C2Cl` (configuration not stated), the growth was 87% in experiment [1]; 104% in experiment [2]; 70% in experiment [3]; 106% in experiment [4]; 105% in experiment [5]; 91% in experiment [6]. In addition, the growth in [7] is 74.3%.
Regarding `Cn1c(=O)c(S(=O)(=O)c2ccccc2)cc2ccc3c(cnn3-c3ccc(Cl)cc3)c21`, the growth in [1] was 87.2%; in [2], 86.6%; in [3], 52.2%; in [4], 81.5%; in [8] it was 82.8%; in [5], 53.5%. Further, the growth in [6] is 95.8%; in [7], 94.8%.
As for `NC(=O)c1nc2c([nH]c1=O)CCCC2`, the growth was 106% in experiment [1]; 107% in [2]; 83.5% in experiment [3]; 102% in experiment [4]; 93% in experiment [8]; 99.4% in experiment [5]. For the same molecule, the growth in experiment [6] is 94.4%; in experiment [7] it was 97.3%.
With `COc1ccc(/C=C/C(=O)N2CCC(O)CC2)cc1OC1CCCC1`, the growth in experiment [1] is 107%; in [2], 95%; in experiment [3], 87.8%; in experiment [4], 102%; in experiment [9], 102%; in experiment [8], 93.1%. For the same molecule, the growth in experiment [6] is 119%; in [7], 97.6%.
Regarding `COc1ccc(C2OCC(C)(C)CO2)cc1OC`, the growth in experiment [1] was 106%; in [2] it was 98.5%; in [3] it was 89.8%; in [4], 109%; in experiment [9] it was 107%; in experiment [5], 115%. In addition, the growth was 94.3% in [6] and 100% in experiment [7].
Regarding `N#CC1=C(N)Oc2cc(N)ccc2C1c1ccc(F)cc1` (configuration not stated), the growth in experiment [1] was 79.8%; in [2], 90.4%; in [3], 79.5%; in experiment [4] it was 84.8%; in experiment [9] it was 99.4%; in [5], 64.8%. In addition, the growth in [6] is 66.6%; in experiment [7], 70.8%.
For `C[C@H]1C(=O)C23CCC1C[C@@]21O[C@@H]2C(C)(C)C=CC(=O)C23COC1=O`, the growth in experiment [1] is 104%; in experiment [2], 103%; in [3], 81.5%; in [4] it was 98.9%; in experiment [9] it was 104%; in experiment [5], 92%. Besides, the growth is 71.7% in experiment [6] and 102% in experiment [7].
As for `Cc1c(C(=O)Nc2nc(-c3ccccc3)cs2)nnn1-c1ccccc1Br`, the growth is 40.1% [50 µM] in experiment [1]; 50.9% [50 µM] in [2]; 41.7% [50 µM] in experiment [3]; 41.9% [50 µM] in experiment [9]; 33.7% [50 µM] in [8]; 50.5% [50 µM] in [5]. Moreover, the values for the growth in [6] and in experiment [7] were 41.1% [50 µM] and 17% [50 µM], respectively.
Regarding `Cn1c2ccccc2c2nn(C(=O)c3ccccc3)c(=O)nc21`, the growth in experiment [1] is 113%; in [2], 102%; in [3] it was 73.4%; in experiment [9], 105%; in experiment [8], 103%; in experiment [5], 108%. Moreover, the growth in experiment [6] was 96.9%; in [7], 104%.
Regarding `COc1cc(Cn2cc(F)c(=O)[nH]c2=O)cc(OC)c1`, the growth in experiment [1] is 114% [50 µM]; in [2], 98.9% [50 µM]; in [3] it was 75.3% [50 µM]; in experiment [9], 101% [50 µM]; in [8] it was 92.9% [50 µM]; in experiment [5] it was 98.2% [50 µM]. The growth in experiment [6] and in experiment [7] was 103% [50 µM] in each case.
Regarding `COc1ccc(Nc2nc(NCCNc3ccnc4cc(Cl)ccc34)nc(N3CCOCC3)n2)cc1`, the growth in experiment [1] is 78.8%; in experiment [2] it was 61.4%; in [3], 45.3%; in experiment [4], 103%; in experiment [9] it was 63.2%; in experiment [5], -17.7% (active). Also, the growth in experiment [6] is 56.4%; in experiment [7] it was 35.6%.
As to `Cc1nc2cc(Nc3nc(NCCO)nc(Nc4ccc(F)cc4)n3)ccc2n1Cc1ccccc1`, the growth is 122% in [1]; 91.1% in [2]; 78.8% in experiment [3]; 133% in experiment [4]; 66.2% in [5]; 1.93% (active) in experiment [6].
`COc1cc(/C=C2\C(=O)N(c3c(Cl)cccc3Cl)c3ccccc32)cc(OC)c1O`: the growth in experiment [1] was 36%; in experiment [2], 50%; in [3], 31.7%; in experiment [4], 48.2%; in experiment [9], 40.5%; in experiment [5], 102%. Moreover, the figures for the growth in experiment [6] and in [7] were 17.6% and 0.985% (active), respectively.
With `Cc1cc(Cl)c2c(Cl)ccc(Cl)c2n1`, the growth in experiment [1] was 81.4%; in experiment [2], 113%; in experiment [3] it was 89.8%; in experiment [9], 105%; in [8] it was 95%; in [5] it was 104%. The growth is 98.7% in [6] and 95.6% in [7].
`CC1(C)N=C(N)N=C(N)N1c1cccc(OCCOc2cccc([N+](=O)[O-])c2)c1`: the growth was 39.4% in experiment [1]; 28.8% in [2]; 78.4% in experiment [3]; 89.9% in [9]; 90.1% in [8]; 91% in experiment [5]. In addition, the growth in [6] was 29.7%; in experiment [7] it was 26%.
On to `O=C(N/N=C/c1ccc2c(c1)OCO2)c1cnn2c1NC(c1ccccc1)C2` (configuration not stated), for which the growth was 50.1% in experiment [1]; 73.7% in [2]; 67.5% in experiment [3]; 70.3% in experiment [4]; 21.1% in [8]; 67.7% in [6]. In addition, in experiment [7], the growth is 75.2%.
Regarding `CS(=O)(=O)Nc1cccc(C(=O)NCc2ccc(N3CCOCC3)cc2)c1`, the growth was 96.7% in experiment [1]; 107% in experiment [2]; 93% in [3]; 93.3% in experiment [4]; 115% in experiment [9]; 94% in [5]. For the same molecule, the growth in experiment [6] is 99.8%; in experiment [7], 93.2%.
`COc1cc(/C=C/C(=O)C2=C(/C=C/c3ccc(O)c(OC)c3)NC(=O)NC2c2ccc(O)c(OC)c2)ccc1O` (configuration not stated): the growth was 105% in experiment [1]; 93.6% in experiment [2]; 84.4% in [3]; 88.2% in experiment [9]; 93.9% in experiment [8]; 101% in experiment [5]. In addition, the growth is 69.8% in experiment [6] and 70.3% in experiment [7].
As for `ONc1nc(NO)c2[nH]cnc2n1`, the growth is 96% in experiment [1]; 80.7% in experiment [2]; 52.6% in experiment [3]; 60.9% in experiment [9]; 64.1% in [8]; 78.7% in experiment [5]. The results for the growth in [6] and in [7] were 12.7% and 9.57% (active), respectively.
For `C[C@@H](Oc1cc(-c2cnn(C3CC4(CNC4)C3)c2)cnc1N)c1c(Cl)ccc(F)c1Cl`, the growth is 32.6% in experiment [1]; 22.9% in experiment [2]; 51.5% in experiment [3]; 48.6% in experiment [9]; 65.7% in [8]; 24% in [5]. Also, the growth in experiment [6] was 24%; in experiment [7], 0.522% (active).
In the case of `Cn1c2c(cc(S(=O)(=O)c3ccccc3)c1=O)CCc1c-2cnn1-c1cccc(Cl)c1`, the growth in experiment [1] was 107%; in [2] it was 90.3%; in [3], -84.5% (active); in experiment [9] it was -87.9% (active); in experiment [8] it was -58% (active); in experiment [5], 71.4%. In addition, the growth in [6] was 90.9%; in experiment [7], 86.2%.
For the molecule `CC(=O)N(CC(O)CO)c1c(I)c(C(=O)NCCO)c(I)c(C(=O)NCC(O)CO)c1I` (configuration not stated), the growth in experiment [1] was 95.8%; in experiment [2], 98.9%; in experiment [3], 69.3%; in [9], 103%; in experiment [8], 99.3%; in experiment [5], 110%. The growth in [6] was 93.4%; in experiment [7], 84.3%.
For `COc1cccc(OC(=O)c2ccccc2)c1OC(=O)c1ccccc1`, the growth is 57.6% in [1]; 76.7% in experiment [2]; 87.7% in experiment [4]; 98.3% in [9]; 75.2% in [8]; 88.9% in experiment [5]. Further, the growth in experiment [6] is 87.6%; in experiment [7], 79.5%.
Regarding `Cc1ccc(S(=O)(=O)N2C/C(=C\c3cc(F)cc(F)c3)C(=O)/C(=C/c3cc(F)cc(F)c3)C2)cc1`, the growth in experiment [1] was -25.9% (active); in experiment [2] it was -73.9% (active); in experiment [3], -90.5% (active); in experiment [9], -91.4% (active); in experiment [8], -7.75% (active); in [5], -25.7% (active). Also, the growth in [6] is -9.43% (active); in experiment [7] it was -5.52% (active).
Take `COc1cc(NC(=O)COc2ccccc2)c(C(N)=O)cc1OC`: the growth was 9.86% (active) in experiment [1]; 44.7% in experiment [2]; 51.3% in [3]; 54.9% in [9]; 37.1% in experiment [8]; 4.84% (active) in experiment [5]. Further, the growth was 6.33% (active) in [6] and 26.9% in experiment [7].
On to `CN1CCc2c(Sc3ccc(C(=O)NO)cc3)c3ccccc3n2C1`, for which the growth is 39.6% in [1]; 59.4% in experiment [2]; 62.8% in experiment [3]; 64.6% in experiment [9]; 78.8% in experiment [8]; 28.6% in [5]. Also, the growth in [6] is 3.13% (active); in [7], 6.7% (active).
As for `C=CC(=O)N1CC2(CC(n3nc(-c4ccc(Oc5ccccc5)cc4)c4c(N)ncnc43)C2)C1`, the growth is 28.6% in experiment [1]; 17.1% in experiment [2]; 15.2% in [3]; 5.33% (active) in experiment [9]; 8.28% (active) in experiment [8]; -71.7% (active) in experiment [5]. Moreover, the results for the growth in experiment [6] and in experiment [7] were 54.3% and 17%, respectively.
Turning to `NC(=O)c1cc(Cl)ccc1NC(=O)COc1ccccc1`, the growth was 49.7% in experiment [1]; 64.3% in [2]; 58.3% in [3]; 58.4% in [9]; 83.5% in experiment [5]; 23.2% in [6]. The growth in experiment [7] is 34.7%.
For the molecule `CCCC1=NNC(=O)C1`, the growth in [1] is 106%; in experiment [2], 101%; in [3] it was 82.8%; in [9], 103%; in experiment [8], 94.8%; in experiment [5], 109%. For the same molecule, the growth in [6] was 100%; in [7], 97.2%.

These data come from PubChem BioAssay (NCI).
